# Laboratory results as given in the supplement of paper PMC5499739.
# In all, about 16,000 sequences were measured (“Z-score”: median about -0.37, highest 2% from about 3.2 on). The full list was thinned out, with the highest values kept by preference.
# Tested on: RBM10 RRM1-ZnF (GST-tagged construct)
# Experiment: RNAcompete 7-mer binding Z-score; higher = stronger binding preference
# Description: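 RNAcompete: 20 pmol GST-tagged RBM10 RNA-binding constructs were incubated with a designed RNA pool of about 241,000 sequences up to 41 nt (1.5 nmol) on glutathione beads for 30 min at 4 °C and washed. Bound RNAs were identified by microarray hybridisation. Each RNA 7-mer is scored by a one-sided Z-score of its enrichment, computed over probes that contain the 7-mer within longer pool sequences.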
row,Sequence,RNAcompete 7-mer binding Z-score
1,GUGGUAG,2.2
2,UGCGGGG,3.26
3,CAGGGCG,2.02
4,UGGGUUG,3.04
5,CGAGAAG,0.495
6,UAAGGCA,0.888
7,AGGGGGU,3.09
8,CGUGCUG,-0.149
9,GAGGGCU,1.3
10,UUGUUUG,0.0138
11,ACUUCUC,-0.841
12,UAGGGCG,2.22
13,UGGGAGA,2.78
14,AAUUGCC,-0.626
15,GGGGGGU,3.81
16,AGCUUAC,-0.639
17,AGGGCAG,2.11
18,CUGGAUC,-0.311
19,UGGGGUU,3.29
20,AAAGGAA,3.32
21,UAAAUAU,-0.425
22,GGACAGU,0.842
23,GAAUGCU,-0.184
24,CCCCCAU,-0.448
25,UAACUGA,-0.295

row,Sequence,RNAcompete 7-mer binding Z-score
1,GCAGGGC,1.35
2,AAGGUAG,3.69
3,GUCGGCU,-0.0252
4,UGGGUUU,2.64
5,AGGAGGC,1.37
6,AGAAUGU,0.235
7,CCUUACG,-0.818
8,CGUAUUU,-0.769
9,AUGGACA,1.95
10,UAUACGU,-0.357
11,UAGCGAU,-0.194
12,GCGAGGG,3.54
13,AGGUGGA,3.15
14,GUAGGAG,3.43
15,UGGUGGU,2.8
16,UGGAGGG,4.07
17,CGGCGGG,2.07
18,AAGGGAU,3.65
19,GUCUCAU,-0.642
20,GCUCCCA,-0.574
21,GGGGUGG,4.71
22,UAGGGAC,1.79
23,AAGAGCG,0.836
24,CUCAAAU,-0.698
25,CGGAAAG,1.84

row,Sequence,RNAcompete 7-mer binding Z-score
1,GGAGAAG,3.36
2,CAGUGGG,2.24
3,ACCGGGU,0.631
4,CAAAGGG,2.23
5,UGGUAGG,2.98
6,AGGGAUU,2.3
7,ACGGGUU,2.65
8,GGGUGCG,2.96
9,AAUGGUU,2.44
10,UGAGGUA,1.97
11,UGGGAGU,2.27
12,ACGUCAU,-0.513
13,GUGGGAA,3.62
14,CGGAAAA,0.654
15,GCGUAGG,1.78
16,CGGUAGG,1.82
17,CGUGGUG,1.52
18,GGGUUGA,3.8
19,UUGUUAC,-0.373
20,ACUACUA,-0.402
21,CGUGAGG,1.35
22,CCCCGAC,-0.0772
23,GCAGGAA,1.77
24,AGUGCCG,-0.11
25,CGGAAGA,0.923

row,Sequence,RNAcompete 7-mer binding Z-score
1,UGAAAAG,0.381
2,UGAUGAC,-0.0512
3,CCUAGUG,-0.266
4,GGGAUAG,4
5,AGAGGGA,2.09
6,GUGGUGC,1.76
7,ACAUGGA,1.7
8,UCUGGGA,0.508
9,GGAGGGA,4.01
10,UAAGGAG,1.97
11,GAAGGUC,1.25
12,AUAGGGC,1.72
13,ACAGGCC,-0.0512
14,GAAGGAG,4.72
15,AAAGGCG,1.21
16,AUUGGGU,2.9
17,CGAACAU,-0.503
18,UUGCAGA,-0.171
19,GCAAAAC,-0.0902
20,AGUGGAU,2.35
21,CGUAGAG,0.381
22,UGUUAUC,-0.457
23,UAGGGUC,1.55
24,UUGGUUG,0.917
25,GAUAGGG,4.05

row,Sequence,RNAcompete 7-mer binding Z-score
1,AAUAUGG,1.09
2,GUCCAGA,-0.474
3,AUGCGUU,-0.405
4,UGCGGGC,1.13
5,AUAGAGG,1.55
6,AAUGGGU,3.89
7,AGAGCGC,-0.568
8,GAGUUAA,0.29
9,UACGAGU,-0.155
10,AGCAUGA,-0.119
11,UGGAUGG,4.14
12,AAGUGGA,3.31
13,UGAAAGG,3.05
14,GUAAGGC,1.67
15,UCUUAUC,-0.86
16,GGAGGGG,4.57
17,CGCGGGG,2.15
18,GGUAGGG,4.7
19,GAGCGGA,3.98
20,UCAUUAA,-0.509
21,AUCCUAC,-0.87
22,CCACGUA,-0.578
23,ACCACCA,-0.503
24,GUAGGGA,3.87
25,UGUCUCU,-0.649

row,Sequence,RNAcompete 7-mer binding Z-score
1,ACAGCGA,-0.0674
2,AGGGCGG,2.1
3,GUAGACC,0.00729
4,CUUGGGG,1.44
5,UGGUACG,1.43
6,AGGGGGC,1.83
7,UCACUUC,-0.824
8,UGGGUGC,2.92
9,AAUGCGC,-0.428
10,UUGGGAC,1.58
11,UAAAUAG,-0.0674
12,AUGUGGG,3.84
13,UGAAGGU,2.57
14,UGACACG,0.0138
15,UUGCCGC,-0.662
16,UUGGGGG,3.56
17,ACAUCCC,-0.587
18,GGGAGGG,4.74
19,AGGGAUG,4.59
20,AGGGUUU,2.56
21,GCUCAAG,-0.386
22,GGUAUGA,2.19
23,UGGAUUC,-0.0414
24,CUACUGA,-0.659
25,GGGAUUG,3.5

row,Sequence,RNAcompete 7-mer binding Z-score
1,CUGGGUG,1.83
2,GGGCUCA,0.485
3,UGGAACG,2.13
4,UGGGGAC,3.17
5,GUGGGCC,1.46
6,AGUGGAA,3.24
7,GAGCAUU,-0.353
8,AAGGUGC,2.39
9,UGAGGGG,3.64
10,CUGUCGG,-0.305
11,AAGGAUA,2.99
12,AGGUGUA,1.74
13,CAAGGAU,1.36
14,GAAUGAC,0.16
15,ACAGAGG,1.59
16,UGGGUCG,2.09
17,CGACCUG,-0.571
18,CUGGCGG,0.508
19,UUAGGCU,0.095
20,CGGGGGA,3.17
21,GGCUUUA,-0.418
22,GGUAGUG,2.47
23,AUCGGGU,1.7
24,UUACGCU,-0.5
25,AGGAGAU,1.41

row,Sequence,RNAcompete 7-mer binding Z-score
1,CACGCGC,-0.366
2,UGGGUCU,1.12
3,AGAGCAG,0.699
4,CCUCGGG,0.423
5,CACAUGU,-0.448
6,AGAGAGG,1.27
7,UGGGAAU,2.53
8,AUAUCCU,-0.789
9,GCUGGGG,2.64
10,ACUAGGG,2.03
11,AUAGGCG,0.781
12,CUCGCAG,-0.11
13,GGGGGCA,2.92
14,GAAGUGG,3.46
15,AUGGGCA,2.11
16,CUGCUAU,-0.691
17,UGGGGGU,3.87
18,AGCUGUU,-0.737
19,UAGCGGC,-0.132
20,CAGGAGA,1.93
21,CACCUAU,-0.902
22,UGAUGGU,1.87
23,GGAGUUG,2.64
24,GGUAGGC,1.92
25,AAGGAAU,2.28

row,Sequence,RNAcompete 7-mer binding Z-score
1,UCAGUAA,-0.461
2,UUCCCGC,-0.759
3,UCGGUGA,0.452
4,CAGGUGA,1.49
5,CAGAGGU,1.25
6,GUAAGGA,2.67
7,AAGCUGG,0.904
8,CGUGGAA,1.19
9,UAUAUAA,-0.519
10,UUACAAA,-0.305
11,AGACAGG,1.59
12,GGAUAGA,2.61
13,GGGAUAA,3.48
14,GGGGUUC,1.79
15,AGGGGUC,1.98
16,UGGGAUG,3.61
17,AGAGUGA,0.81
18,CAGAAGG,1.57
19,AGAUGUG,0.936
20,UGACUCC,-0.652
21,GAUGGAA,3.36
22,AUGGGAA,3.97
23,AGCAUUC,-0.694
24,UCCGAUG,-0.464
25,AAGUGGG,3.73

row,Sequence,RNAcompete 7-mer binding Z-score
1,CUACAAC,-0.668
2,GAUGGAC,1.78
3,GUGGGGA,4.7
4,GCGGUGU,1.1
5,AAUGGCU,0.303
6,GAGUGUA,0.972
7,AUGAAGG,2.96
8,CUGGGGG,2.28
9,AGGGUGC,2.6
10,GGCGGGU,2.9
11,CGGGGGU,3.46
12,CCAGUCC,-0.789
13,CUCACUU,-0.925
14,CAAGGAA,1.48
15,GAGAAGG,4.53
16,GGGCGAG,3.37
17,GAUUGGG,3.62
18,GUGGGGU,4.71
19,AGGAUUG,1.5
20,UGUAGGA,1.7
21,CGACCGA,-0.519
22,CCGAAUU,-0.815
23,GUUUUAC,-0.591
24,AUGGGAU,3.45
25,CGGUAAA,0.29

row,Sequence,RNAcompete 7-mer binding Z-score
1,UGCUGUG,-0.119
2,CAGGGUU,2.15
3,ACUCGGG,0.667
4,GGAUGUU,0.959
5,UUUAGGG,1.65
6,UCGAAGA,-0.171
7,AUAGCCU,-0.724
8,UGCGGGU,2.92
9,CCCAAUG,-0.662
10,AAGAAGA,1.11
11,UACGGAA,0.699
12,CGGGUCU,0.339
13,UGGCGGA,1.83
14,UGGUUAG,2.24
15,GAAGGCA,1.7
16,AGGGGCU,1.35
17,UCUGGUA,-0.435
18,UGGGCCU,0.335
19,AGUUAGU,-0.0642
20,CGAUUGG,0.949
21,GGGGAGG,3.64
22,AGCGGAC,1.16
23,AUGGAGG,4.22
24,GAGGAAA,2.27
25,CAUAAGA,-0.513

row,Sequence,RNAcompete 7-mer binding Z-score
1,GUGGAGG,3.91
2,CAGUAUU,-0.646
3,CGGGGAU,2.5
4,UAGCGAG,0.826
5,CCAGGGG,1.46
6,UGGCGGG,3.47
7,AGGGGAA,3.57
8,GGAGCGA,2.71
9,GAUAGUC,-0.279
10,AGGAUGC,1.03
11,UGUACAC,-0.24
12,GAGCGAC,0.192
13,CAUAGGA,0.54
14,GUGGGCA,3.06
15,GGAGUGG,4.84
16,AUGGAGU,2.63
17,AUCGGCC,-0.62
18,AGUGGUG,2.37
19,CGGAUGA,1.15
20,AAGGGAC,3.18
21,GAACGGU,1.64
22,UUGGGUU,2.66
23,UGUGUCG,0.043
24,GCGGGGU,3.75
25,UUUUAUC,-0.873

row,Sequence,RNAcompete 7-mer binding Z-score
1,CAGGGGA,2.99
2,UUUGGGG,2.72
3,GAGGUGC,1.81
4,GGGGAGU,2.84
5,CAAAGGU,1.15
6,GAAAGUU,0.225
7,AGGAUAG,2.16
8,UGAGAGG,1.94
9,AGAACGG,1.53
10,AGGAUCC,-0.34
11,GGUGGAG,4.02
12,CGGUUAG,0.881
13,CGAAGGA,1.62
14,AAGGAUG,4.14
15,GCUAUGC,-0.269
16,GAGGGUA,3.95
17,AAAGGGC,2.62
18,UGUGGAA,2
19,CUGUUAA,-0.779
20,CUCAAUC,-0.769
21,UCCCUGG,-0.24
22,CACGGGG,2.66
23,AAACACC,-0.6
24,CACGGGA,1.5
25,AGCCUUU,-1

row,Sequence,RNAcompete 7-mer binding Z-score
1,GGUAAAG,3.32
2,AUGGACG,2.69
3,GGGAGCG,3.35
4,CCAAUCU,-0.802
5,CGGGUGC,1.85
6,AAACCCC,-0.597
7,UGGGGUA,3.56
8,GUAGGUA,2.15
9,GGAAUGU,1.94
10,CCUGCGG,0.27
11,AGGUAGG,3.53
12,UGGGGUG,4.74
13,GAAUGGG,4.76
14,CCGCUCC,-0.474
15,GGCCUGC,-0.428
16,ACCCGGU,-0.415
17,UGAGGCU,0.3
18,GUUAGGU,1.86
19,GAUGGGC,2.15
20,AGGGGUA,3.69
21,UGGGGCA,3.56
22,CUAGGAG,0.608
23,GGAGGUA,3.28
24,GUAGAUG,1.93
25,UAGGGAG,3.25

row,Sequence,RNAcompete 7-mer binding Z-score
1,CAUGAGG,1.03
2,GUGUGGU,2.39
3,GUUGCGU,0.257
4,ACGGGUG,3.39
5,UGGGGGG,4.02
6,CACUAGC,-0.633
7,GUGACGG,2.02
8,UGAAGCG,0.608
9,GGAUGUG,3.43
10,GAGGGGA,3.62
11,UAGAACU,-0.155
12,GAGGAUA,2.15
13,GGAUGGC,2.58
14,GAAUGGC,1.27
15,AGGCAGG,1.8
16,CUGGAGA,0.501
17,GUAUCUC,-0.594
18,UUUAUGG,0.303
19,UGAAGGC,1
20,UGUAAAG,0.173
21,GAGGUGG,3.35
22,ACGGGGU,4.07
